14-3-3g Raf – modulators of 14-3-3 gamma protein binding, primary screen, biochemical, fluorescence polarization. 14-3-3 protein gamma (Homo sapiens), P61981. inhibition, % at 40 µM. actives 0.19% (n = 160,000). FP, 14-3-3gamma / TMR-pS259-Raf peptide binding; in the data active = inhibition above about 30%;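 also: 0% = protein plus tracer without compound and 100% = blank with tracer alone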
Target sequence (P61981 whole entry, looked up): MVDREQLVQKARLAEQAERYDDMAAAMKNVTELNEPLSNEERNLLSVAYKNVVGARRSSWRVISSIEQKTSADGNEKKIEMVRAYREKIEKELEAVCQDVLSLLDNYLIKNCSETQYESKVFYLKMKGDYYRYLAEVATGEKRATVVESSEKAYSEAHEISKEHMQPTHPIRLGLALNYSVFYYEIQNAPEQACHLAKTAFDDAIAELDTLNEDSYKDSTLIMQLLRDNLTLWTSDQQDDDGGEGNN
Active calls of the source: *; ! = not confirmed by another sample. This excerpt belongs to a sample that is enriched for hits.

Results for C=CCC1C(C)=NN(C(=O)c2ccc(Cl)cc2)C1(C)O (stereo not given) ?
14-3-3g Raf: -6

Results for CCOC(=O)CN=C1CC(C)(C)CC2=C1Sc1ncnc(OC)c1N2 ?
14-3-3g Raf: 81*

What do the screens show for `COc1ccc(C(=O)NCc2ccc(S(N)(=O)=O)cc2)c(OC)c1`?
14-3-3g Raf: -8

How did Cc1ccccc1NC(=O)c1cc2ccccc2c(C=Nc2ccc([N+](=O)[O-])cc2O)c1O do in these assays?
14-3-3g Raf: -105

What do the screens show for `CCc1nc(C)ccc1OCC(=O)O`?
14-3-3g Raf: 74*!

What do the screens show for `NS(=O)(=O)c1ccc(NC(=O)CN2C(=O)c3cccc4cccc(c34)C2=O)cc1`?
14-3-3g Raf: 4

Results for Cc1ccc(Cn2c(=O)n(CC(=O)NCCc3ccccc3)c(=O)c3sccc32)cc1 ?
14-3-3g Raf: -6

What do the screens show for `CC1CC(=O)C(CC(=O)O)C1C[N+](=O)[O-]` (stereo not given)?
14-3-3g Raf: 30*

Results for CCN1C2=C(C(=O)CC(C)(C)C2)C(c2ccc(O)c(Cl)c2)C2=C1CC(C)(C)CC2=O ?
14-3-3g Raf: -2

Results for Cc1cc(Cl)ccc1N1C(=O)C(N2C(=O)c3ccc([N+](=O)[O-])cc3C2=O)C1c1ccc(F)cc1 (stereo not given) ?
14-3-3g Raf: 5

What do the screens show for `CCN(C(=O)CCN1C(=S)NC(C)(C)CC1C)c1ccc(C)c(C)c1` (stereo not given)?
14-3-3g Raf: 51*

Results for CC1CCN(S(=O)(=O)N2CCC(C(=O)NCc3ccccn3)CC2)CC1 ?
14-3-3g Raf: -4

What do the screens show for `COc1ccc2nc(NC(=O)CNC(=O)Cn3cnc4sc(C)c(C)c4c3=O)sc2c1`?
14-3-3g Raf: -12

What do the screens show for `O=C(CCNC(=O)c1ccc(Br)o1)NCc1ccccc1Cl`?
14-3-3g Raf: 1

How did COc1cccc(-n2c(=O)c3c(C)c(C)sc3n(CC(=O)c3ccccc3)c2=O)c1 do in these assays?
14-3-3g Raf: -34

What do the screens show for `CCCSc1nnc2c(n1)OC(c1cccc(OCC)c1OC)Nc1ccccc1-2` (stereo not given)?
14-3-3g Raf: -72

What do the screens show for `O=C(Cc1csc(Nc2nc(=S)[nH]c3ccccc23)n1)NCCC1=CCCCC1`?
14-3-3g Raf: -23

How did CC1CCC2C(=O)N(c3ccc(N(C)Cc4ccccc4)c([N+](=O)[O-])c3)C(=O)C2C1 (stereo not given) do in these assays?
14-3-3g Raf: 38*

What do the screens show for `Cc1ccc(CNC(=O)c2cc(S(=O)(=O)N3CCc4ccccc43)ccc2F)cc1`?
14-3-3g Raf: -6

How did CC(C)CCOC(=O)c1ccc(N2C(=O)c3ccc(Br)cc3C2=O)cc1 do in these assays?
14-3-3g Raf: 5

How did CCOC(=O)c1cnc2ccc(OC)cc2c1Nc1ccc(N(C)C)cc1 do in these assays?
14-3-3g Raf: -25

What do the screens show for `COCCNC(=O)c1ccc2c(c1)nc(C)n2-c1ccccc1OC`?
14-3-3g Raf: -129

What do the screens show for `CCCCNc1ncc(C(C)=O)c2ccccc12`?
14-3-3g Raf: 0

Results for COc1ccc(C2CS(=O)(=O)CS(=O)(=O)C2)cc1OC ?
14-3-3g Raf: -5

Results for CC(C)CN1C(=O)C2C3CC4C5(C)CCCC(C)(C(=O)O)C5CCC4(C=C3C(C)C)C2C1=O (stereo not given) ?
14-3-3g Raf: 6

Results for C=CCSc1nnc2c(n1)OC(c1ccc(N(C)C)cc1)Nc1ccccc1-2 (stereo not given) ?
14-3-3g Raf: 38*

Results for O=C1Nc2ccccc2Oc2cc([N+](=O)[O-])cc(Oc3ccccc3)c21 ?
14-3-3g Raf: -79

Results for CCC1(C)Cc2ccccc2-c2[nH]c(=S)n(-c3ccccc3OC)c(=O)c21 (stereo not given) ?
14-3-3g Raf: -3

How did COc1ccc(-c2ccc3c(N)c(C(=O)Nc4ccc5c(c4)OCCO5)sc3n2)cc1 do in these assays?
14-3-3g Raf: -3

How did Cc1cccc2nc(-c3cccc(NC(=O)c4cc5ccccc5oc4=O)c3)cn12 do in these assays?
14-3-3g Raf: -3

How did O=C(Cc1cccs1)NC1CCCCCC1 do in these assays?
14-3-3g Raf: -44

How did CC(=O)N1CCc2cc(Br)cc(S(=O)(=O)NCC(=O)O)c21 do in these assays?
14-3-3g Raf: 6

What do the screens show for `Brc1cccc(Oc2ccccc2)c1`?
14-3-3g Raf: -2

Results for CC(=O)c1c(C)[nH]c(C(=O)Nc2cc(C)ccc2C)c1C ?
14-3-3g Raf: -8

What do the screens show for `C=CCn1c(SCC(=O)c2ccc(F)cc2)nc2sc3c(c2c1=O)CCC3`?
14-3-3g Raf: 2

Results for CCN1CCN(CCCNC(=O)c2cc3cc4ccc(C)cc4nc3o2)CC1 ?
14-3-3g Raf: -9

What do the screens show for `COC(=O)c1cc(COc2ccc3c(C)c(Cc4ccccc4)c(=O)oc3c2C)c(C)o1`?
14-3-3g Raf: 4

What do the screens show for `CCc1ccc(NS(=O)(=O)c2ccc3[nH]cc(C(=O)NCc4ccccn4)c(=O)c3c2)cc1`?
14-3-3g Raf: 172*

How did Cc1cc(NS(=O)(=O)c2ccc(NC(=O)CCN3C(=O)c4ccccc4C3=O)cc2)no1 do in these assays?
14-3-3g Raf: -10

Results for COc1cccc(-n2c(=O)c3sccc3n(CC(=O)N3CCCC3)c2=O)c1 ?
14-3-3g Raf: 6

Results for COC(=O)c1sc2nc(-c3ccncc3)cc(C(F)(F)F)c2c1N ?
14-3-3g Raf: -38

Results for CC(C(=O)NC1CCCCC1)N1C(=O)c2ccccc2C1=O (stereo not given) ?
14-3-3g Raf: -4

How did Cc1ccc(N=Cc2cc(Cl)cc([N+](=O)[O-])c2O)cc1Cl do in these assays?
14-3-3g Raf: 42*

What do the screens show for `O=C(Nc1cccc(N=Cc2c(O)ccc3cc([N+](=O)[O-])ccc23)c1)c1ccccc1`?
14-3-3g Raf: 32*

How did Cn1c(=O)c(NCCO)c2c3c(cccc31)C(=O)c1ccccc1-2 do in these assays?
14-3-3g Raf: 168*

How did CC(=O)C(c1ccccc1)C(C#N)(C#N)C(C#N)C#N (stereo not given) do in these assays?
14-3-3g Raf: 67*

What do the screens show for `CCc1ccc(C2Nc3ccc(Br)cc3-c3nnc(SC)nc3O2)cc1` (stereo not given)?
14-3-3g Raf: 0

What do the screens show for `CCOc1ccc(N=Cc2c(O)c(C(=O)Nc3ccccc3)cc3ccccc23)cc1`?
14-3-3g Raf: 71*

What do the screens show for `O=C(c1ccc(S(=O)(=O)N2CCCC2)cc1)N1CCN=C1SCc1cccc(C(F)(F)F)c1`?
14-3-3g Raf: -9

What do the screens show for `CCOc1ccc(NC(=O)CN2CCN(CC(=O)C(C)(C)C)CC2)cc1`?
14-3-3g Raf: -6

How did O=C(c1ccc(F)cc1)N1CCC(O)(c2cccnc2)CC1 do in these assays?
14-3-3g Raf: -1

How did COc1cc(C(=O)Nc2nc3ccc4nc(SC)sc4c3s2)cc(OC)c1OC do in these assays?
14-3-3g Raf: 0

How did Fc1cccc(C2C=C(c3cccs3)Nc3nnnn32)c1 (stereo not given) do in these assays?
14-3-3g Raf: 63*

Results for COc1ccc(S(=O)(=O)N=C2C=C(Nc3ccccc3)C(=O)c3ccccc32)cc1 ?
14-3-3g Raf: -73

How did COc1ccc(OC)c(NC(=O)COc2ccccc2C(C)C)c1 do in these assays?
14-3-3g Raf: -2

How did COc1ccc(S(=O)(=O)N2CCC(C(=O)Nc3cccc(F)c3)CC2)cc1OC do in these assays?
14-3-3g Raf: -8

Results for COc1ccc(-n2c(=S)[nH]c3cc(C(=O)N4CCOCC4)ccc3c2=O)cc1 ?
14-3-3g Raf: -11

Results for CC1(C)C(N(O)C(=O)Nc2ccccc2)N(c2cccc(Cl)c2)C(=O)N1O (stereo not given) ?
14-3-3g Raf: -6

Results for CCCCCNc1nc(=S)[nH]c2cc(OC)c(OC)cc12 ?
14-3-3g Raf: -5

Screens from PubChem BioAssay.
